Key:
[1] = target: T1, Mitogen-activated protein kinase kinase kinase 7 (Homo sapiens) (UniProt O43318); details: at 1 µM
T1 sequence (whole entry): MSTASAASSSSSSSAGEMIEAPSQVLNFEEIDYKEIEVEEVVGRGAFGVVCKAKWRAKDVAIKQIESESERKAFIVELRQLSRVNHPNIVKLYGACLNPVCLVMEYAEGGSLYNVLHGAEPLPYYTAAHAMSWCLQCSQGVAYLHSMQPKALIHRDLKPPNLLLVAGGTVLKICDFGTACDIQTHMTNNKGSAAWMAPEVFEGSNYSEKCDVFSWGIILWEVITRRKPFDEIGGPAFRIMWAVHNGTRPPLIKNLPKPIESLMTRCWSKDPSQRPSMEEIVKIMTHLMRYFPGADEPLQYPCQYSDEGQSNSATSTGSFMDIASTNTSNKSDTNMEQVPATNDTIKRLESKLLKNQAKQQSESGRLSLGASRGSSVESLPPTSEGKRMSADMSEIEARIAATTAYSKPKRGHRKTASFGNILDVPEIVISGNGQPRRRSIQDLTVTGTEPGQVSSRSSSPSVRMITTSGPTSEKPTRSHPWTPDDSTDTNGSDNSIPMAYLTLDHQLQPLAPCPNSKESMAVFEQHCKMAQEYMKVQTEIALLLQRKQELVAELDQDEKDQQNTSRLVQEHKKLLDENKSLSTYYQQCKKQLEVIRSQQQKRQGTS

[2] = target: T1, Mitogen-activated protein kinase kinase kinase 7 (Homo sapiens); details: at 10 µM
[3] = target: T2, Serine/threonine-protein kinase TAO1 (Homo sapiens) (UniProt Q7L7X3); details: at 10 µM
T2 sequence (whole entry): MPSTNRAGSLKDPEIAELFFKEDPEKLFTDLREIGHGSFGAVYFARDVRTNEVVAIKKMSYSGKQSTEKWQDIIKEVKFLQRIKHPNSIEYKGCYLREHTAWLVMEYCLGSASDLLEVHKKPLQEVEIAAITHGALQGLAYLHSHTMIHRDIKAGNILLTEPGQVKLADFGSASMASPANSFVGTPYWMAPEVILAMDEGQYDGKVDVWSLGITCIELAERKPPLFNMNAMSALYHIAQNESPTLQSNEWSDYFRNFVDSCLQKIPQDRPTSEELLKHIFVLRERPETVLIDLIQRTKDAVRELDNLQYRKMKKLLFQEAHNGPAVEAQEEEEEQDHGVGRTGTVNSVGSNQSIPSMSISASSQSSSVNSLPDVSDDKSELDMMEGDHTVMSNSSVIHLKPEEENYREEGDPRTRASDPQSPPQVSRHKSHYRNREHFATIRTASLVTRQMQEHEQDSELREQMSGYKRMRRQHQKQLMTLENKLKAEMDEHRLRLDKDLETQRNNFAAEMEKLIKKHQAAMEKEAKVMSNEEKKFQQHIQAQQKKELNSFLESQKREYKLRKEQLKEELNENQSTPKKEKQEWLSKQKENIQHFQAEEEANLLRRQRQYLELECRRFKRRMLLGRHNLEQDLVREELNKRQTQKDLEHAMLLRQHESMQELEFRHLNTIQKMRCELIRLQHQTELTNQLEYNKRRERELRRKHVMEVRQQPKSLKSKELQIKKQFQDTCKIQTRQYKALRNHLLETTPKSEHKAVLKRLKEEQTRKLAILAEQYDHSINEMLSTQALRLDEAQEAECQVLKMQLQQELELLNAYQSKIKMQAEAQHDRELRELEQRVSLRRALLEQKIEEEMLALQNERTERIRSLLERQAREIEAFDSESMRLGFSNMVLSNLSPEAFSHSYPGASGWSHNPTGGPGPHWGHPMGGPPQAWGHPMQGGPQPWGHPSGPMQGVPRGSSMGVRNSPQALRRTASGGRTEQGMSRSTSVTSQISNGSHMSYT

[4] = target: T3, Serine/threonine-protein kinase TAO2 (Homo sapiens) (UniProt Q9UL54); details: at 1 µM
T3 sequence (whole entry): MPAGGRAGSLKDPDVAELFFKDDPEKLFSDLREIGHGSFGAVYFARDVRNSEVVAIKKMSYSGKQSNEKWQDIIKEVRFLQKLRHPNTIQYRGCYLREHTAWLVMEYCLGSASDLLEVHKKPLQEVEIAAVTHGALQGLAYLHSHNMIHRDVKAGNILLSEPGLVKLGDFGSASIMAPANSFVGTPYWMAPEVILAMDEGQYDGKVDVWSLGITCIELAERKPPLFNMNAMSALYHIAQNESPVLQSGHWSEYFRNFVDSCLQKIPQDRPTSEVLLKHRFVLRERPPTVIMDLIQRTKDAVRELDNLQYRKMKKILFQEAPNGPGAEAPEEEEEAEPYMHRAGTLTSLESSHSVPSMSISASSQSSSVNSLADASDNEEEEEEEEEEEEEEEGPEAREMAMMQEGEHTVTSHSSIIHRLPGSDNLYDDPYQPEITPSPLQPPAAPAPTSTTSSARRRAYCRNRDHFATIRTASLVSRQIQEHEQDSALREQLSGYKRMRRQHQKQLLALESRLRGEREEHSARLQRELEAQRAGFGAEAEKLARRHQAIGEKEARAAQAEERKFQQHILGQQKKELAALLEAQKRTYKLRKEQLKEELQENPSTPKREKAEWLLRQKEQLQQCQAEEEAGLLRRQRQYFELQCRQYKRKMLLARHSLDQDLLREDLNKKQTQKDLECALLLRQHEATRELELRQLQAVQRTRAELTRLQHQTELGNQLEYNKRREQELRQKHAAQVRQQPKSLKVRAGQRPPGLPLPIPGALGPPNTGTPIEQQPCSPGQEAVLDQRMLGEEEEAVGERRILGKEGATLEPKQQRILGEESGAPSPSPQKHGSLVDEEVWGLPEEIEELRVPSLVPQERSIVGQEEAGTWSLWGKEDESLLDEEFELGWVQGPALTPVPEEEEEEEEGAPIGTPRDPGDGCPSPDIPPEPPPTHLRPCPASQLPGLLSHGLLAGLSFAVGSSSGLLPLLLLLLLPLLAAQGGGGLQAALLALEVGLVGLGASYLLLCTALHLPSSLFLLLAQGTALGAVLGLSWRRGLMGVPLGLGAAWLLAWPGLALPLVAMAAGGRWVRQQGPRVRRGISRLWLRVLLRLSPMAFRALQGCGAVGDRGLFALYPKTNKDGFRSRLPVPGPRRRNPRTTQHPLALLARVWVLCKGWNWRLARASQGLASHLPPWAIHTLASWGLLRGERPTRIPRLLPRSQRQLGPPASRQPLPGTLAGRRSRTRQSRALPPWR

[5] = target: T3, Serine/threonine-protein kinase TAO2 (Homo sapiens); details: at 10 µM
[6] = target: T4, Serine/threonine-protein kinase TBK1 (Homo sapiens) (UniProt Q9UHD2); details: at 1 µM
T4 sequence (whole entry): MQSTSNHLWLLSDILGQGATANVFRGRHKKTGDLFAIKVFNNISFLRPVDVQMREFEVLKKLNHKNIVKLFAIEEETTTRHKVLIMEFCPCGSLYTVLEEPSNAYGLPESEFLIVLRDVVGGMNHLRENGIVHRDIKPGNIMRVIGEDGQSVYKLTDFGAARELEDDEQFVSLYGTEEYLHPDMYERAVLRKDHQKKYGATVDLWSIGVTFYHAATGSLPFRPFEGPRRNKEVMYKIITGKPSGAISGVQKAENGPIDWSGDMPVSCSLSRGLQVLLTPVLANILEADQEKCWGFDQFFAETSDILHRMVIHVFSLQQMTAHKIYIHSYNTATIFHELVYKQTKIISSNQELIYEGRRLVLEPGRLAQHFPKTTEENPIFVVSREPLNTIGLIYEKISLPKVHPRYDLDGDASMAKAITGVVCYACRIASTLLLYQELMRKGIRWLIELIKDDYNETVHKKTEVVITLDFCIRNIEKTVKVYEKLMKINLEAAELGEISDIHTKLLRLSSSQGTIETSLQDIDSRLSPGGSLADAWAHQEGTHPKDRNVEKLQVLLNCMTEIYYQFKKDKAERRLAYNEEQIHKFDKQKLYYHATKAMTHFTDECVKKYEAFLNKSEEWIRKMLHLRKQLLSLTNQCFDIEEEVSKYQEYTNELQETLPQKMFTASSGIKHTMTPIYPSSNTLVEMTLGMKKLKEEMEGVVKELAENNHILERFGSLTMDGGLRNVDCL

[7] = target: T4, Serine/threonine-protein kinase TBK1 (Homo sapiens); details: at 10 µM
[8] = target: T5, TGF-beta receptor type-1 (Homo sapiens) (UniProt P36897); details: at 1 µM
T5 sequence (whole entry): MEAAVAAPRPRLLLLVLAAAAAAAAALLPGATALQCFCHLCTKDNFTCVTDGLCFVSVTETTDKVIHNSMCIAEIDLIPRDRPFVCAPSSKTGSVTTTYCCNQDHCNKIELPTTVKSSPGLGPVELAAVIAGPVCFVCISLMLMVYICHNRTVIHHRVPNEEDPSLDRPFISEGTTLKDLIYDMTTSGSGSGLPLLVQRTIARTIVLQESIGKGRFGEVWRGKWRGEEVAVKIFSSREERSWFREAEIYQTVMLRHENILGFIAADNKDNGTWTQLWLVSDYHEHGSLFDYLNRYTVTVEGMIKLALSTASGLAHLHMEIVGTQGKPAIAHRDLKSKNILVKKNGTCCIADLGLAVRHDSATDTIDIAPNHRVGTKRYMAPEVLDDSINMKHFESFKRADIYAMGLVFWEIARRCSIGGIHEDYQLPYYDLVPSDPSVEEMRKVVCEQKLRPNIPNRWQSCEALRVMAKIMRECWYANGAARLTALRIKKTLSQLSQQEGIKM

[9] = target: T5, TGF-beta receptor type-1 (Homo sapiens); details: at 10 µM
[10] = target: T6, Inhibitor of nuclear factor kappa-B kinase subunit alpha (Homo sapiens) (UniProt O15111); details: at 1 µM
T6 sequence (whole entry): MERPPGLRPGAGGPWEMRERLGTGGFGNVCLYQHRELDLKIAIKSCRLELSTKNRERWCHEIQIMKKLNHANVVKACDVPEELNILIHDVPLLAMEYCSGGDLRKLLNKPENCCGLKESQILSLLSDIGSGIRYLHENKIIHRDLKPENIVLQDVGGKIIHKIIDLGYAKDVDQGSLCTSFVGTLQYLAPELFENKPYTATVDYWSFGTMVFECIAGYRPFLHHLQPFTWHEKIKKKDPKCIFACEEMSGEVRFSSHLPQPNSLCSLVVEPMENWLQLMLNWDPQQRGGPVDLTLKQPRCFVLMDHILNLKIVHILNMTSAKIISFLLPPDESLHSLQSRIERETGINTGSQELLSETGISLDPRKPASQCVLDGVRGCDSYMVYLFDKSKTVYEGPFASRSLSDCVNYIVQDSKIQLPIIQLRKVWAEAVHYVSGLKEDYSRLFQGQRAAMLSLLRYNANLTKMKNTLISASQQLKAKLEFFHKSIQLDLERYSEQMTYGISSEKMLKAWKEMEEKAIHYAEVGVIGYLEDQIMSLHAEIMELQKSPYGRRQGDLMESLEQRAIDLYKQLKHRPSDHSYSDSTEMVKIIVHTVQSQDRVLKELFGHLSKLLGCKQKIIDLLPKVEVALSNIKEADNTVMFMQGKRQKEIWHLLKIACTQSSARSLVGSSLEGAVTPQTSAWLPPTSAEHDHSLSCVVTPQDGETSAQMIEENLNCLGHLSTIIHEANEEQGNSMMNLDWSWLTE

[11] = target: T6, Inhibitor of nuclear factor kappa-B kinase subunit alpha (Homo sapiens); details: at 10 µM
[12] = target: T7, Inhibitor of nuclear factor kappa-B kinase subunit beta (Homo sapiens) (UniProt O14920); details: at 1 µM
T7 sequence (whole entry): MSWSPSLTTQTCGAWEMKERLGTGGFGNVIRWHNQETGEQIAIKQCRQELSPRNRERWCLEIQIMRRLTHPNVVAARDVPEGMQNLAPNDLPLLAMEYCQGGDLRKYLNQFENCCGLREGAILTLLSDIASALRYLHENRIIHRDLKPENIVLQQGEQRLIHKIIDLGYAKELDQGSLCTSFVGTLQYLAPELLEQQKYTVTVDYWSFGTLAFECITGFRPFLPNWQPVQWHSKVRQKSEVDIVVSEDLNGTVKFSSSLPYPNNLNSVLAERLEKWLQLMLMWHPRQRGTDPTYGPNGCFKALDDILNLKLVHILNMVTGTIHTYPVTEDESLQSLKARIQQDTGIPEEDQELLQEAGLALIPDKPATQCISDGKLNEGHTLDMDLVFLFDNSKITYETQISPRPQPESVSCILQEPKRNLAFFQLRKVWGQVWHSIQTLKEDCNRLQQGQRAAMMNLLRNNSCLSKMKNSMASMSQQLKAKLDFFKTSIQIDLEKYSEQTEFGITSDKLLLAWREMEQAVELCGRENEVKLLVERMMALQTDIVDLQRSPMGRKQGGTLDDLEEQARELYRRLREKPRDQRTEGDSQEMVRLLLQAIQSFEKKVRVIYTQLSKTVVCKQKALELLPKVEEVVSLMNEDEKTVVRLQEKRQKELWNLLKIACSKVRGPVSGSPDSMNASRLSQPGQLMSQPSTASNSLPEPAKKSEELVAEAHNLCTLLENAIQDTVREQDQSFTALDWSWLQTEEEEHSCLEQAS

[13] = target: T7, Inhibitor of nuclear factor kappa-B kinase subunit beta (Homo sapiens); details: at 10 µM

Structure (SMILES): Nc1n[nH]c2nc3ccccc3nc12
- residual activity [1]: 91%
- residual activity [2]: 74%
- residual activity [3]: 75%
- residual activity [4]: 93%
- residual activity [5]: 85%
- residual activity [6]: 78%
- residual activity [7]: 63%
- residual activity [8]: 91%
- residual activity [9]: 82%
- residual activity [10]: 93%
- residual activity [11]: 69%
- residual activity [12]: 122%
- residual activity [13]: 90%
